According to PubChem BioAssay AID1851 (National Center for Advancing Translational Sciences (NCATS), 2009):
The whole screen tested about 16,000 compounds, of which about 2,600 (16%) were called active. Inconclusive results (about 20%) are left out. Calls come from the whole dose curve; as a rule, active = well fitted curve in the direction sought with a large enough effect; inconclusive = small, poorly fitted or top-dose-only effect, or effect the other way; inactive = no such curve, though single readings can be large or run the other way. Only a sample is shown.

Target: Cytochrome P450 2D6 (Homo sapiens) (UniProt P10635)
Sequence (P10635 whole entry, looked up): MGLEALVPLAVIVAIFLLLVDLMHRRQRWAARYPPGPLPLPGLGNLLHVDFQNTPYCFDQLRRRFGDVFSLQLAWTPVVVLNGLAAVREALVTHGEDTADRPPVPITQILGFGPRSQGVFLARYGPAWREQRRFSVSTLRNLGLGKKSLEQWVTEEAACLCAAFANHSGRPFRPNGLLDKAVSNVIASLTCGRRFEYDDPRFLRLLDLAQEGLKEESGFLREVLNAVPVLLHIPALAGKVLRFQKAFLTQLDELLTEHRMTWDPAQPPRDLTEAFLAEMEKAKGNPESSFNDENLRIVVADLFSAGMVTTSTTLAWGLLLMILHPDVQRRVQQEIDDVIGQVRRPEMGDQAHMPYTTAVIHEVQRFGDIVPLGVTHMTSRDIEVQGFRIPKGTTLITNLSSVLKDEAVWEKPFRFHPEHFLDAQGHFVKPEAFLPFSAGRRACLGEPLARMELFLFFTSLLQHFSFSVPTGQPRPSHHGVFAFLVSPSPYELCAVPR
Assay: Cytochrome panel assay with activity outcomes
Details: recombinant CYP, pro-luciferin dealkylation, luminescence, p450-cyp2d6; series mostly up to 57.1 µM; activity, negative = inhibition: at the top concentration
% is set by controls: 0 for no effect and ±100 for the full control effect.

Row | Compound | activity, negative = inhibition | AC50
1 | CC(=O)Nc1ccc(N2CCCCC2)cc1 | -9.74% (inactive) | 
2 | Cc1[nH]c2c(C)ccc(C)c2c1CC(=O)O | -12.2% [at 11.4 µM] (inactive) | 
3 | Cc1ccc(NS(=O)(=O)c2cc(C(=O)N3CCc4ccccc4C3)ccc2Cl)cc1 | -24.1% (inactive) | 
4 | CNC(=O)c1nnn(Cc2ccccc2)c1NC(=O)C(F)(F)F | 14.6% (inactive) | 
5 | CC(C)Cn1c(-c2nn(C)cc2Cl)n[nH]c1=S | -6.99% (inactive) | 
6 | CN(C)Cc1ccccc1-c1nccc(NC2CC2)n1 |  | 631 nM (active)
7 | O=c1c2c(-c3cccs3)csc2[nH]c(=S)n1-c1ccccc1 | -9.42% (inactive) | 
8 | CC(C)Oc1ccc2c(=O)c3cc(C(=O)O)ccc3oc2c1 | 0.758% (inactive) | 
9 | CC1(C)Cc2ccccc2C(N/N=C/c2cccc(F)c2)=N1 |  | 11200 nM (active)
10 | Cc1cc(C(=O)N[C@H](c2ccccc2)[C@@]2(C)C[C@@H]2[C@@H](C)C(=O)Nc2ccc3ccccc3c2)n(C)n1 |  | 39.8 nM (active)
11 | CCOC(=O)C1CCCN(C(=O)C2CCN(S(=O)(=O)N3CCC4(CC3)OCCO4)CC2)C1 (centres undefined) | 22.9% (inactive) | 
12 | CN(C)S(=O)(=O)c1ccc(NC(=O)COC(=O)c2ccccn2)cc1 | -12.2% (inactive) | 
13 | CCOc1ccc(C(F)(F)F)cc1NC(=O)c1ccc(OC)c([N+](=O)[O-])c1 | 11.2% (inactive) | 
14 | COc1ccc(C(=O)N2CC3(CC(c4ccc(Cl)cc4)=NO3)C[C@H]2C(=O)NCC(N)=O)cc1 (some centres undefined) | -7.18% (inactive) | 
15 | O=C(O)[C@@H]1CCCN1 | -2.04% [at 11.4 µM] (inactive) | 
16 | Clc1ccc(Cl)c(OCc2cc(-c3ccccc3Cl)on2)c1 | 8.16% (inactive) | 
17 | Cc1nn2c(C)nc3sc4c(c3c2nc1=O)CC(C)(C)OC4 | -14% (inactive) | 
18 | Nc1c(-c2cccs2)cnn1-c1nc(-c2ccc(F)cc2)cs1 | 14.5% (inactive) | 
19 | CN(C)c1ccc(-c2cncnc2Nc2ccc(F)cc2)cc1 |  | 25100 nM (active)
20 | COC(=O)Cc1c(C)nc2nc(NCc3ccccc3OC)[nH]n2c1=O | -2.97% (inactive) | 
21 | O=C(CCN1C(=O)c2ccccc2C1=O)Oc1ccc2ccccc2c1 | -12.4% (inactive) | 
22 | O=c1ccc(-c2ccccc2)n[nH]1 | 2.58% [at 11.4 µM] (inactive) | 
23 | Nc1cc(Cl)ccc1Oc1ccccc1 | -14.5% (inactive) | 
24 | COc1c(O[C@H]2O[C@@H](CO)[C@@H](O)[C@@H](O)[C@@H]2O)cc2c(c1OC)-c1ccc(SC)c(=O)cc1[C@H](NC(C)=O)CC2 | -2.73% [at 25.6 µM] (inactive) | 
25 | COc1ccccc1CNc1ccnc(-c2ccccc2Cl)n1 |  | 12600 nM (active)
26 | Cc1cnc(CNc2ncncc2-c2ccccc2C(F)(F)F)cn1 | -18.3% (inactive) | 

Row | Compound | activity, negative = inhibition | AC50
27 | Cc1cc(CC(=O)O)n(C)c1C(=O)c1ccc(Cl)cc1 | -4.31% [at 25.6 µM] (inactive) | 
28 | Cc1cnc(CNc2cc(-c3ccccc3Cl)ncn2)cn1 | -20.6% (inactive) | 
29 | Cc1c(NC(=O)CN2CCN(c3ccccc3)CC2)c(=O)n(-c2ccccc2)n1C | 2.48% (inactive) | 
30 | COc1cccc(Cn2c(=O)c(-c3cccs3)nc3cnc(N4CCN(C)CC4)nc32)c1 | -4.92% (inactive) | 
31 | O=C(c1ccco1)N(CCC(c1ccccc1)c1ccco1)Cc1ccco1 (centres undefined) | -23.7% (inactive) | 
32 | CC(=O)NCCNc1cc(-c2ccccc2C(F)(F)F)ncn1 | -2.78% (inactive) | 
33 | [N-]=[N+]=Nc1ccc(C(=O)CSC[C@@H](NC(=O)CC[C@@H](N)C(=O)O)C(=O)NCC(=O)O)cc1 | -5.38% (inactive) | 
34 | CCN(CC)C(=O)Cn1cc(/C=C(\C#N)C(=O)N2CCN(c3ccccc3)CC2)c2ccccc21 | -15.9% (inactive) | 
35 | CNc1cc(CSC)nc(SCc2ccc(Cl)c(Cl)c2)n1 |  | 28200 nM (active)
36 | Cc1noc(C)c1-c1cc(N2CCN(C)CC2)ncn1 | -0.596% (inactive) | 
37 | Cc1ccc([C@@]2(C)CC/C(=N/N=C3\CC[C@](C)(c4ccc(C)c(C)c4)c4cc(C)c(C)cc43)c3cc(C)c(C)cc32)cc1C | -2.73% [at 11.4 µM] (inactive) | 
38 | CCOC(=O)c1ccc(-c2ccc(/C=C(\C#N)C(=O)NCC3CCCO3)o2)cc1 (centres undefined) | -17.3% (inactive) | 
39 | Fc1ccc(CSc2nnc(-c3cc4c(s3)-c3ccccc3CC4)o2)cc1 | -7.85% (inactive) | 
40 | COCCn1c(=O)c(C)nc2cnc(N3CCNCC3)nc21 | -1.98% (inactive) | 
41 | Cn1c(=O)c(-c2ccccc2)nc2cnc(N3CCNCC3)nc21 | -5.95% (inactive) | 
42 | Cn1c(=S)c2[nH]c(SCc3cccnc3)nc2n(C)c1=O | 14% [at 11.4 µM] (inactive) | 
43 | Cc1ccc(-n2ccnc2SCC(=O)N(CC(C)C)C2CCS(=O)(=O)C2)c(C)c1 (centres undefined) | -6.08% (inactive) | 
44 | N#Cc1cccc(NC(=O)N2CC[C@@]3(CCCNC3)C2)c1 | -13.4% (inactive) | 
45 | C/C=C\C[C@H](C)[C@H](O)[C@H]1C(=O)N[C@@H](CC)C(=O)N(C)CC(=O)N(C)[C@@H](CC(C)C)C(=O)N[C@@H](C(C)C)C(=O)N(C)[C@@H](CC(C)C)C(=O)N[C@@H](C)C(=O)N[C@@H](C)C(=O)N(C)[C@@H](CC(C)C)C(=O)N(C)[C@@H](CC(C)C)C(=O)N(C)[C@@H](C(C)C)C(=O)N1C | -1.21% [at 25.6 µM] (inactive) | 
46 | COc1ccc(C(=O)Nc2cccc(OC(=O)c3ccc(C)c(C)c3)c2)cc1 | -14% (inactive) | 
47 | O=C(O)/C(=C/c1c(C(=O)O)[nH]c2cc(Cl)cc(Cl)c12)c1ccccc1 | -0.959% (inactive) | 
48 | CN(C)C(=O)c1ccc(-c2cncnc2NCCc2cnc[nH]2)cc1 |  | 794 nM (active)
49 | CCCOc1ccc(CSC(CC(=O)O)C(=O)O)cc1 (centres undefined) | 7.86% (inactive) | 
50 | COCCn1c(=O)c(-c2ccccc2)nc2cnc(OC)nc21 | -10.7% (inactive) | 
51 | O=C1c2ccccc2CC[C@H]1CNCCc1ccc(O)cc1 |  | 398 nM (active)
52 | CC1CCN(CCOc2cc(Cl)ccc2Cl)CC1 |  | 447 nM (active)

Row | Compound | activity, negative = inhibition | AC50
53 | O=C1C(Cc2ccccc2)NC(=S)N1c1ccccc1 (centres undefined) | 6.7% (inactive) | 
54 | O=C(CSc1nnc2c(n1)[nH]c1ccc(F)cc12)OCc1ccccc1 | 2.72% (inactive) | 
55 | COc1ccc(CNc2ccnc(-c3ccccc3CN(C)C)n2)c(OC)c1 |  | 1000 nM (active)
56 | c1cncc(CNc2ccnc(-c3ccc4c(c3)OCO4)n2)c1 |  | 10000 nM (active)
57 | O=CN[C@@H](Cc1cnc[nH]1)C(=O)O | -4.29% [at 11.4 µM] (inactive) | 
58 | Oc1[nH]c2ccccc2c1N=Nc1ccc(C(F)(F)F)cn1 | -2.34% (inactive) | 
59 | Cc1cc(=O)oc(C)c1C(=O)NCc1ccccc1 | -2.69% (inactive) | 
60 | COc1ccc(C(C(=O)NC2CCCC2)N(C(=O)c2snc(-c3ccc(F)cc3)c2N)c2ccccc2)cc1 (centres undefined) | 14.7% (inactive) | 
61 | COc1ccccc1-c1nc(N(C)Cc2ccco2)c2ccccc2n1 |  | 1000 nM (active)
62 | Cc1ccc(C2Nc3ccccc3C(=O)N2Cc2ccco2)cc1 (centres undefined) | -19% (inactive) | 
63 | Cc1c2cnccc2c(C)c2c1c1ccccc1n2CCOC(=O)c1ccccc1 |  | 3160 nM (active)
64 | CCNC(=O)COC(=O)c1cc(-c2ccc(OC)cc2)nc2ccccc12 | -27.2% (inactive) | 
65 | COc1ccc(OC)c(Nc2nc(-c3sc(NC(=O)c4ccccc4)nc3C)cs2)c1 | -16.5% (inactive) | 
66 | Cn1ncc2c(Nc3cccc(Cl)c3)nc(Nc3cccc(Cl)c3)nc21 | 16.7% [at 11.4 µM] (inactive) | 
67 | O=c1cnc2cnc(Oc3cccc(Cl)c3)nc2n1C[C@H]1CCCO1 | -10.4% (inactive) | 
68 | O=C(NCCc1ccccc1)N1c2ccccc2Sc2ccccc21 |  | 20000 nM (active)
69 | Cc1cc(NC(=O)CSc2nc3ccsc3c(=O)n2CCCCC(=O)O)no1 | -30.2% (inactive) | 
70 | Cc1ccc(NC(=S)NC2CCCC2)cc1 | -23.7% (inactive) | 
71 | COc1cc2c(cc1OC)C(C(=O)N1CCOCC1)C(c1cccs1)N(C)C2=O (centres undefined) | 10.7% (inactive) | 
72 | Cc1cc(C2CCCCC2)n(O)c(=O)c1 | 9.07% [at 25.6 µM] (inactive) | 
73 | O=C1CC(N2CCOCC2)C(=O)N1c1cccc(Cl)c1 (centres undefined) | -1.45% (inactive) | 
74 | COc1ccc(C(=O)NC(=S)NC(C)C)cc1Br | -8.27% (inactive) | 
75 | OC(COCC1COc2ccccc2O1)CN1CCN(c2ccccc2F)CC1 (centres undefined) |  | 2240 nM (active)
76 | CCOc1ccc(OCC)c(-c2c(=O)n(OCc3ccc(C(C)(C)C)cc3)c3ccccc3[n+]2[O-])c1 | -0.869% (inactive) | 
77 | N[C@H](C(=O)O)[C@@H]1[C@@H](C(=O)O)C1(F)F |  | 100 nM (active)
78 | CCNCCCNCCCNCCCNCC | 8.87% (inactive) | 

Row | Compound | activity, negative = inhibition | AC50
79 | C[C@@](N)(Cc1c[nH]c2ccccc12)C(=O)O | 5.35% [at 11.4 µM] (inactive) | 
80 | Brc1ccc(/C=C/C=N/Nc2nc3ccccc3s2)cc1 | 15.1% (inactive) | 
81 | CC(C)c1nnc(-c2ccc(Cl)cc2)c(N(C)C)n1 | -23.6% (inactive) | 
82 | Cc1cc(Br)cc(C)c1OCCCCN(C)C |  | 2000 nM (active)
83 | O=C(c1ccc(F)cc1)C1CCN(CCCCc2ccccc2)CC1 |  | 12.6 nM (active)
84 | CCOC(=O)CC(NC(=O)c1ccc(C)cc1)c1ccc(C)cc1 (centres undefined) | -14.9% (inactive) | 
85 | OC(CCCN1CCCCC1)(c1ccccc1)c1ccccc1 |  | 126 nM (active)
86 | COC(=O)CC[C@@H](C)[C@H]1CC[C@H]2[C@H]3CC[C@H]4C[C@@H]5CC[C@@]4(C)C3(O5)[C@@H](Br)[C@@H](Br)[C@@]12C | -11.7% [at 11.4 µM] (inactive) | 
87 | O=C(CNC1CCCCCC1)Nc1ccccc1N1CCCCC1 |  | 1410 nM (active)
88 | CC(C)=CCC/C(C)=C/CO/N=C1/C[C@@H](O)[C@@H](O)[C@@H]2[C@@H]3C(=O)N(C(C)(C)C)C(=O)[C@H]3CC[C@@H]12 | 6.78% [at 11.4 µM] (inactive) | 
89 | COc1ccc(NC(C)=O)cc1NC(=O)CN1CCN(C2c3ccccc3-c3ccccc32)CC1 |  | 15800 nM (active)
90 | CCS(=O)(=O)N1CCC(C(=O)NCCCN2CCCC2)CC1 | -1.23% (inactive) | 
91 | C[C@@H](C(=O)Nc1ccc2ccccc2c1)[C@H]1C[C@]1(C)[C@H](NC(=O)Oc1ccc(F)cc1)c1ccccc1 |  | 2510 nM (active)
92 | O=C(CSc1nnc(CNc2ccc(F)cc2)o1)OC1CCCCC1 | -30.4% (inactive) | 
93 | O=c1cnc2cnc(Oc3ccccc3)nc2n1Cc1ccc(F)cc1 | -20.8% (inactive) | 
94 | CCOC(=O)c1ccc(OC(=O)CCCCCN=C(N)N)cc1 |  | 316 nM (active)
95 | COc1ccc(OC)c(C2CC(=O)C3=C(C2)NC(=O)CC3c2ccc(O)c(OC)c2)c1 (centres undefined) | -26.8% (inactive) | 
96 | CC1CCN(C(=S)c2ccc(O)cc2)CC1 | -3.59% (inactive) | 
97 | N#C/C(=C\c1cn[nH]c1-c1ccccc1)C(=O)NC1CCCCCC1 |  | 28200 nM (active)
98 | CSc1nnc(-c2sccc2OCc2ccccc2)n1C | -13.6% (inactive) | 
99 | CCNc1ncc2nc(-c3ccc(Cl)cc3)c(=O)n(Cc3ccc(F)cc3)c2n1 | -0.819% (inactive) | 
100 | O=C(Cc1csc(Nc2nc(=S)[nH]c3ccccc23)n1)NCc1cccc(Cl)c1 | -28% (inactive) | 
101 | COCCNc1ccnc(-c2c(C)noc2C)n1 | 4.32% (inactive) | 
102 | COc1cc2c(cc1OC)CN(C(=S)Nc1ccccc1)CC2 | 6.67% (inactive) | 
103 | CS(=O)(=O)Nc1ccc(C(=O)N2CCN(c3ccccc3)CC2)cc1 | -5.62% (inactive) | 
104 | COc1ccc2nc(C)cc(SCC(=O)Nc3c(C)cc(C)cc3C)c2c1 | 4.42% (inactive) | 
